Activity calls are given as the source filed them. How the source made its calls: active means hit-call score of the fitted dose curve at least 0.9, where 1 is the maximum; inactive means score below 0.9.

Read-out in the assay: Interleukin 6 (IL6), IL6 (gene 3569)
Put plainly: LTEA_HepaRG_IL6: Life Technologies and Expression Analysis (LTEA) Assay for Interleukin 6 (IL6) using HepaRG (AID 2283509). Particulars: mRNA level, 48 h; actives raise or lower the signal. The protocol:
LTEA_HepaRG is a cell based, multiplexed-readout assay that uses HepaRG, a human liver cell line, with measurements taken at 48 hours after chemical dosing on a 96-well plate.LTEA_HepaRG_IL6 is one of 102 assay component(s) measured in the LTEA HepaRG cell culture assay. It is a marker of Inflammation.Data from the assay component LTEA_HepaRG_IL6 was analyzed into 1 endpoint. This assay endpoint, LTEA_HepaRG_IL6, was analyzed with bidirectional fitting relative to DMSO as the negative control and baseline of activity. Using a type of inducible reporter, measures of mRNA induction for gain or loss-of-signal activity can be used to understand regulation of transcription factor activity. To generalize the intended target to other relatable targets, this assay endpoint is annotated to the cytokine intended target family, where the subfamily is interleukins.
A total of 1060 chemcials from the ToxCast library were tested in eight-point concentration-response experiments. Cell culture and cytotoxicity assays were conducted at Thermo Fisher Scientific's Custom Services facility (Madison, WI). A single lot of human HepaRG cells (Thermo Fisher Scientific, Frederick, MD) was used for the cell culture experiments. 96-well format collagen type I coated plates of human HepaRG cells were prepared using established methods. Briefly, cryopreserved HepaRG cells were thawed, plated at a density of approximately 100,000 cells/well in HepaRG Thaw, Plate, and General Purpose media (HPRG770, Thermo Fisher Scientific), and incubated for 48 hours. 0.5% DMSO was selected as vehicle control to balance the requisite need of DMSO in HepaRG cultures to maintain differentiation (for example, baseline metabolism, proportions of hepatocytes vs. cholangiocytes), while enabling further hepatic receptor pathway activation (for example, PXR and CAR) in response to chemical exposure. 48 hours after plating, the culture medium was replaced with HepaRG Serum-Free Incudtion Media. Cells were exposed to each test chemical in duplicate and maintained in CO2 incubators for another 48 hours. Chemical plates were thawed to room temperature and 200x concentrations of treatment groups were prepared. 8-point conentration-reponse curves were made with the highest exposure at 100 uM, followed by half-log dilutions, all in 0.5% DMSO. Each test plate contained variouse controls, induction positive controls (1mM phenobarbital), cytotoxicity positive controls ([…] aflatoxin B1), vehicle controls (0.5% DMSO), and total lysis controls (0.5% DMSO). Cell morphology images were taken using an Essen IncuCyte FLR automated microscope, with six 96-well plates imaged in about 24 minutes. Images were captured and exported and JPEG files. Spent culture media was transfered to black-well plates for the LDH assay, and remaining media was sorted at -80 C for later use. Cells were treated with RLT buffer and frozen until shipped for gene expression analysis. Total RNA was isolated from the cell suspension in 75 uL of Buffer RLT (Qiagen, Germantown, MD 20874) by Quintiles/Expression Analysis (Durham, NC) using a custom isolation procedure. Total RNA from each plate well was transferred to a preamplification plate. Fluidigm's 96.96 Dynamic ArrayTM (Fluidigm, Amsterdam, the Netherlands) technology was used for gene expression analyses by quantitative reverse transcription polymerase chain reaction (qRT-PCR, performed by Quintiles/Expression Analysis, Durham, NC)89. Standard TaqManTM Assays (Applied Biosystems/ThermoFisher Scientific, Foster City, CA) were used to assess the expression of 93 genes selected based on their selectivity and sensitivity to important hepatic receptors known to be modulated by environmental chemicals; importance in human hepatocyte functionality; and hepatotoxicity. […]
As a reminder, the AC50 is the concentration giving half of the maximal activity seen. For `COc1ccc(S(=O)(=O)N2C(=O)[C@@](c3ccccc3OC)(N3C[C@H](O)C[C@H]3C(=O)N(C)C)c3cc(Cl)ccc32)c(OC)c1`, the concentration at half-maximal activity (AC50) is 58.2 µM (active).

Take `Cc1ccccc1Cl`: the call was inactive.

For `CCCCCC(=O)O`, the call was inactive.

Take `CCCCCCCC=O`: the result was inactive.

As to `CCCCN(CCCC)CCCC`, the compound was classed as inactive.

Consider `CCCCCCCCCCCCCO`, for which the compound was classed as inactive.

With `CCCCOC(=O)CCCCCCCCC(=O)OCCCC`, the call was inactive.

For `NCCO`, the result was inactive.

For `Cc1cc(=O)[nH]c(=S)[nH]1`, the outcome was inactive.

On to `CCNc1cccc(C)c1`, for which the compound was classed as inactive.

As for `CC(=O)OCCOCCOCCOC(C)=O`, the compound was classed as inactive.

As for `C=CCc1ccc(O)c(OC)c1`, the compound was called inactive.

With `Cc1nc(C)nc(N2C[C@@H](C)N(c3ccnc([C@@H](C)O)n3)[C@@H](C)C2)n1`, the call was inactive.

As for `Cc1c(C(=O)O)c(O)cc2c1C(=O)c1c(O)c([C@@H]3O[C@H](CO)[C@@H](O)[C@H](O)[C@H]3O)c(O)c(O)c1C2=O`, the call was inactive.

`CC=Cc1ccc(O)c(OC)c1`: the outcome was inactive.

As for `COc1ccc(C)cc1N`, the outcome was inactive.

For the compound `Nc1ccc(S(=O)(=O)c2ccc(N)cc2)cc1`, the compound was classed as inactive.

Regarding `CCOC(=O)CCC(=O)OCC`, the call was inactive.

As to `O=c1[nH]cc(F)c(=O)[nH]1`, the outcome was inactive.

Turning to `CCCCCCC(=O)OCC`, the call was inactive.

For the compound `Nc1ccc2c(c1)C(=O)c1ccccc1C2=O`, the call was inactive.

On to `COc1cc(-c2nc(NC(=O)c3cc4cc(C)cc(C)c4n3CC(=O)O)sc2CCC2CCCCC2)c(OC)cc1Cl`, for which the half-maximal activity concentration (AC50) is 4.98 µM (active).

Turning to `Oc1ccc2ccccc2c1N=Nc1ccccc1`, the compound was classed as inactive.

For `O=[N+]([O-])C(CO)(CO)CO`, the call was inactive.

For `Cc1ccc2ncccc2c1`, the call was inactive.

On to `CNCc1cc(F)ccc1Oc1ccc(Cl)c(Cl)c1`, for which the AC50 is 95.4 µM (active).

As for `CN1CCN(Cc2cc(-c3ccc4[nH]c(=O)oc4c3)co2)[C@@H](c2ccc(F)cc2)C1`, the AC50 is 50 µM (active).

Take `CCCCc1ccc2c(n1)[C@@H](c1ccc(OC)cc1C[C@H](C)C(=O)O)[C@H](C(=O)O)[C@H]2c1ccc2c(c1)OCO2`: the compound was classed as inactive.

In the case of `O=C(OCCCCCOC(=O)c1ccccc1)c1ccccc1`, the half-maximal activity concentration (AC50) is 1.02 µM (active).

Take `Cc1oc(-c2ccccc2)nc1CCOc1cccc2c1ccn2CCC(=O)O`: the AC50 was 82 µM (active).

Turning to `Oc1ccc2c(c1)OC[C@@H](N1CCC(O)(c3ccc(F)cc3)CC1)[C@H]2O`, the compound was called inactive.

In the case of `OC[C@@H](O)[C@@H](O)[C@H](O)[C@H](O)CO`, the result was inactive.

Regarding `Cc1ccc(Cl)cc1`, the compound was classed as inactive.

Regarding `Cc1nc(-c2ccc3c(c2)CCN(CCC2CCC(NC(=O)/C=C/c4ccc(F)cc4)CC2)CC3)no1` (stereo not given), the compound was classed as inactive.

`NCC1(Cc2noc(=O)[nH]2)CCCCC1`: the outcome was inactive.

With `FC(F)(F)C(F)(F)C(F)(F)C(F)(F)C(F)(F)C(F)(F)CCI`, the outcome was inactive.

Consider `CNC(=O)[C@H]1O[C@@H](n2cnc3c(NCc4cc(Cl)ccc4OCc4cc(C)no4)ncnc32)[C@H](O)[C@@H]1N`, for which the compound was called inactive.

With `Cc1cccc([N+](=O)[O-])c1C`, the compound was called inactive.

For `CCCCCCCCCCC`, the compound was classed as inactive.

With `CC(C)(C)c1cc(O)c(C(C)(C)C)cc1O`, the half-maximal activity concentration (AC50) is 75.7 µM (active).

Values taken from PubChem BioAssay (EPA / NIEHS).
